Whole data set: some 110,000 compounds, median “z-score” near -0.1, cut for the highest 2% near 2. The sample as a whole holds a higher share of the highest values than the screen did. Activity calls are given as the source filed them.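 How the source made its calls: active means z-score in the third read window above 3 or below -3; inactive means the rest.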
Molecular target: Metabotropic glutamate receptor 8 (Rattus norvegicus) (UniProt P70579)
Assay: mGluR8 Gi/Go-coupled signaling modulation – cell-based, rat, thallium flux, HTS, primary screen (AID 488969)
Settings: HEK293 rat mGluR8, GIRK (G protein-gated inwardly rectifying potassium channel) thallium flux, FluoZin2; at 10 µM; stronger effect = higher value; submaximal glutamate (EC20) added with thallium

Chain of Metabotropic glutamate receptor 8 (Rattus norvegicus) (P70579 whole entry, looked up): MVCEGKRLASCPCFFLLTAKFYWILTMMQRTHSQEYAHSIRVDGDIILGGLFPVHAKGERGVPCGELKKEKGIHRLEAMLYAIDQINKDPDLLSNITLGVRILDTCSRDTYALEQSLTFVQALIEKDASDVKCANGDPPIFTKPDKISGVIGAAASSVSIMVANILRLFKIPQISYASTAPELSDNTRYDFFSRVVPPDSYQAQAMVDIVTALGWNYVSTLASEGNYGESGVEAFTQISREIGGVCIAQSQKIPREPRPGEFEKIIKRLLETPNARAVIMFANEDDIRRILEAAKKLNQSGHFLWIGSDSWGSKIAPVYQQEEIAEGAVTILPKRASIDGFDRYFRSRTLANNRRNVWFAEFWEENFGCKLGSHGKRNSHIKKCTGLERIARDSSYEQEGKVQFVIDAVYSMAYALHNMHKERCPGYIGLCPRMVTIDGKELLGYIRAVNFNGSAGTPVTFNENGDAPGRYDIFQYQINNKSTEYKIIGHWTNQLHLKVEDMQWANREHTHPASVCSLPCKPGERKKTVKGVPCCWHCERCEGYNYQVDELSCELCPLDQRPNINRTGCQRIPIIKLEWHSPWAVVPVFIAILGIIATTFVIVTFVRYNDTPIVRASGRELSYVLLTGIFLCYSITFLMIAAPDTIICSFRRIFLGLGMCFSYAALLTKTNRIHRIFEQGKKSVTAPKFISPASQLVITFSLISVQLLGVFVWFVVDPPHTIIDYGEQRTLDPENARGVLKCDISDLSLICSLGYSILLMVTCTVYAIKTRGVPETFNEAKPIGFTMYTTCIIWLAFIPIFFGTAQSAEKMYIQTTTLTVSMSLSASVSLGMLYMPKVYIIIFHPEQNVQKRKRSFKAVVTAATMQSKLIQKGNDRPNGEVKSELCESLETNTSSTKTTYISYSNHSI

**Q.** `COC(=O)COn1c(SC(C)C)nc2ccccc2c1=O` was tested. Which z-score did it give?
**A.** 2.57

**Q.** With `CCOC(=O)C1C(=O)NC(N2CCOCC2)=NC1c1ccco1` (stereo not given) as the compound, how does the z-score read?
**A.** -0.222

**Q.** Which z-score does the source give for `CCc1ccc(NC(=O)CCn2c(=O)oc3ccccc32)cc1` here?
**A.** 0.0251

**Q.** Which z-score does the source give for `CCOC(=O)N1CCN(CC(O)COCc2ccc(OC)c(OC)c2)CC1` (stereo not given) here?
**A.** 0.0416

**Q.** For `CS(=O)(=O)N1CCC(C(=O)NCc2ccco2)CC1`, which z-score is on record?
**A.** 0.432

**Q.** With `O=C(NNc1cccc(Cl)n1)c1cccnc1Cl` as the compound, how does the z-score read?
**A.** -0.00142

**Q.** With `O=c1c2c(nc3c(-c4cccc5ccccc45)c[nH]n13)CCC2` as the compound, how does the z-score read?
**A.** -0.52

**Q.** Which z-score does the source give for `Cc1ccc(C)c(NC(=S)c2ccc3ccccc3n2)c1` here?
**A.** 0.103

**Q.** For `O=C(Nc1ccccc1)Nc1ccccn1`, which z-score is on record?
**A.** 0.139

**Q.** Which z-score does the source give for `O=C(Nc1ccccc1)c1ccc(S(=O)(=O)N2CCCCC2)cc1` here?
**A.** -0.0563

**Q.** `CCOC(=O)c1ccc(NC(=S)NCCC2=CCCCC2)cc1` was tested. Which z-score did it give?
**A.** -0.19

**Q.** Which z-score does the source give for `Cc1ccc(S(=O)(=O)NC2(C(F)(F)F)C(=O)Nc3c2c(=O)n(C)c(=O)n3C)cc1` (stereo not given) here?
**A.** -0.423

**Q.** How did the z-score turn out when `Cc1ccc(Cl)cc1NC(=O)c1cnn2c1NC(c1ccco1)CC2C(F)(F)F` (stereo not given) was run?
**A.** -0.148

**Q.** Which z-score does the source give for `Cc1cccc(N=C2NC(=O)CS2)c1` here?
**A.** 0.297

**Q.** For `COc1cc2c(cc1NC(=O)Nc1ccc(C)cc1)oc1ccccc12`, which z-score is on record?
**A.** -0.398

**Q.** With `CC(=O)N1c2ccccc2Oc2cc3ccccc3cc21` as the compound, how does the z-score read?
**A.** -0.261

**Q.** How did the z-score turn out when `O=C(NC1(C(F)(F)F)NC(=O)N(C2CCCC2)C1=O)C1CC1` (stereo not given) was run?
**A.** -0.129

**Q.** For `O=C(N/N=C\c1cn[nH]c1-c1ccccc1)c1cccnc1`, which z-score is on record?
**A.** 0.0508

**Q.** How did the z-score turn out when `COc1ccccc1C(=O)NNC(=O)c1ccc(F)cc1` was run?
**A.** 0.0416

**Q.** With `CCOC(=O)CSc1nc2ccccc2c(=O)n1C1CCCC1` as the compound, how does the z-score read?
**A.** 0.684

**Q.** With `CC(C)(C)c1ccccc1OCCN1CCCC1` as the compound, how does the z-score read?
**A.** -0.516

**Q.** How did the z-score turn out when `CN1CCN(S(=O)(=O)c2cccc(S(=O)(=O)c3cccc(S(=O)(=O)N4CCN(C)CC4)c3)c2)CC1` was run?
**A.** 14 (active)

**Q.** How did the z-score turn out when `Cc1ccc2nc3sc(C(=O)N4CCCc5ccccc54)c(N)c3cc2c1` was run?
**A.** 0.484

**Q.** For `COc1ccc(S(=O)(=O)Nc2cccc(NC(C)=O)c2)cc1`, which z-score is on record?
**A.** 0.142

**Q.** With `Cc1ccccc1NC(=S)NC(C)CCc1ccccc1` (stereo not given) as the compound, how does the z-score read?
**A.** 0.22

**Q.** Which z-score does the source give for `C=CCN(CC=C)C(=S)NC(=O)c1ccc([N+](=O)[O-])cc1` here?
**A.** 4.84 (active)

**Q.** With `O=C(NCc1ccccn1)c1cc(-c2ccc(-c3ccccc3)cc2)nc2ccccc12` as the compound, how does the z-score read?
**A.** -0.368

**Q.** `CCOC(=O)CSC1=C(C#N)C(=O)NC(c2ccc(OC)c(OC)c2)S1` (stereo not given) was tested. Which z-score did it give?
**A.** 6.39 (active)

**Q.** How did the z-score turn out when `CCOC(=O)C1=NN(C(=O)c2ccccc2)C(O)(c2ccc(C)cc2)C1` (stereo not given) was run?
**A.** 10.5 (active)

**Q.** With `COCCNC(=O)Nc1ccc2nc(-c3cccs3)c(-c3cccs3)nc2c1` as the compound, how does the z-score read?
**A.** -0.235

**Q.** With `O=C(Nc1cccc(F)c1)C1CCCN1S(=O)(=O)c1cccc2cccnc12` (stereo not given) as the compound, how does the z-score read?
**A.** -0.182

**Q.** For `COc1ccc(OC)c(NC(=O)C2CC(=O)N(c3ccc(Br)cc3)C2)c1` (stereo not given), which z-score is on record?
**A.** 3.63 (active)

**Q.** With `O=C(Nc1nc(-c2ccccc2)cs1)c1ccc(Br)o1` as the compound, how does the z-score read?
**A.** 2.96

**Q.** With `O=C(Nc1nnc(-c2ccc(Cl)cc2)o1)Nc1ccccc1Cl` as the compound, how does the z-score read?
**A.** 1.85

**Q.** For `CCNc1nc(NCC)n2c(SC(C(=O)Nc3cc(C)ccc3OC)c3ccccc3)nnc2n1` (stereo not given), which z-score is on record?
**A.** -0.463

**Q.** With `O=c1[nH]c(CS(=O)(=O)c2ccccc2)nc2ccccc12` as the compound, how does the z-score read?
**A.** 3.08 (active)

**Q.** `CCC1(C)Cc2c(sc3nc(SC)n(Cc4ccccc4)c(=O)c23)CO1` (stereo not given) was tested. Which z-score did it give?
**A.** -0.216

**Q.** How did the z-score turn out when `Cc1cc(C)c(-n2c(C)cc(/C=C3/NC(=O)NC3=O)c2C)c(C)c1` was run?
**A.** 2.07

**Q.** `CCOc1ccc(-n2c(Cc3cc(=O)[nH]c(=O)[nH]3)nnc2SC(C)C(=O)OC)cc1` (stereo not given) was tested. Which z-score did it give?
**A.** 12.7 (active)

**Q.** `Cc1ccc(N2C(=S)N=C(Nc3ccccc3C)C23CCOC(C)(C)C3)cc1` (stereo not given) was tested. Which z-score did it give?
**A.** 15 (active)

**Q.** For `CCCn1c(SCC(=O)c2ccc(OC)c(OC)c2)nc2c1c(=O)n(C)c(=O)n2C`, which z-score is on record?
**A.** -0.237

**Q.** For `Cc1cc(NC(=O)COc2ccc(Cl)cc2Cl)n(-c2ccccc2)n1`, which z-score is on record?
**A.** 12.2 (active)

**Q.** For `O=C(c1ccco1)N1CCN(Cc2nc3ccccc3c(=O)n2-c2ccc(F)cc2)CC1`, which z-score is on record?
**A.** 0.209

**Q.** With `Fc1ccccc1NC(=S)NCCc1ccccc1` as the compound, how does the z-score read?
**A.** 0.134

**Q.** How did the z-score turn out when `S=C1NC(c2ccccc2)=NCN1c1ccc(Cl)cc1` was run?
**A.** 3.19 (active)

**Q.** With `COc1ccc(S(=O)(=O)NNC(=O)c2cc3c4ccccc4n(C)c3s2)cc1` as the compound, how does the z-score read?
**A.** -0.127

**Q.** `CCc1cc2c(N=Nc3c(O)[nH]c4ccccc34)ncnc2s1` was tested. Which z-score did it give?
**A.** -0.149

**Q.** `CCOc1ccccc1NC=C1C(=O)OC2(CCCCC2)OC1=O` was tested. Which z-score did it give?
**A.** 0.615

**Q.** Which z-score does the source give for `Cc1cc(-n2ccc(=O)[nH]c2=O)nc(-c2ccccc2)n1` here?
**A.** -0.208

**Q.** Which z-score does the source give for `COc1ccc(CNC(=O)C/C(C)=N/NC(=O)Cc2ccc(OC)c(OC)c2)cc1` here?
**A.** 0.123

**Q.** `N#CC1=C(N)Oc2cc(O)c(C=Nc3ccccc3)cc2C1c1ccccc1` (stereo not given) was tested. Which z-score did it give?
**A.** -0.423

**Q.** For `CC(=O)N1CCN(c2ccc(NCc3ccc(F)cc3)cc2)CC1`, which z-score is on record?
**A.** 0.0515

**Q.** With `NC(=O)c1sc2nc(-c3ccco3)ccc2c1N` as the compound, how does the z-score read?
**A.** -0.321

**Q.** For `FC(F)(F)c1nc2ccccc2nc1N/N=C\c1ccccc1`, which z-score is on record?
**A.** 0.3

**Q.** Which z-score does the source give for `COc1ccc(NC(=O)c2cccc(F)c2)cc1Cl` here?
**A.** -0.393

**Q.** `O=C(N/N=C/c1cccs1)C1COc2ccccc2O1` (stereo not given) was tested. Which z-score did it give?
**A.** 0.238

**Q.** `CC(=O)N1CCN(S(=O)(=O)c2cccc(C(=O)NC3CCCc4ccccc43)c2)CC1` (stereo not given) was tested. Which z-score did it give?
**A.** 0.0317

**Q.** With `O=C(N/N=C\c1ccc(Sc2ccccn2)o1)c1cccc(F)c1` as the compound, how does the z-score read?
**A.** -0.471

**Q.** How did the z-score turn out when `CC(=O)C1=C(O)C(=O)N(c2cccc(C(=O)O)c2)C1c1ccc(F)cc1` (stereo not given) was run?
**A.** -0.153

**Q.** `Cc1cccc(C(=O)NCC2CCCO2)c1` (stereo not given) was tested. Which z-score did it give?
**A.** 2.21

**Q.** With `O=C(CS(=O)CC(=O)N(c1ccccc1)C(C(=O)NC1CCCCC1)c1ccco1)Nc1ccc(F)cc1` (stereo not given) as the compound, how does the z-score read?
**A.** -0.245

**Q.** How did the z-score turn out when `C[N+]1=C(/C=C/Nc2ccccc2Cl)C(C)(C)c2ccccc21` was run?
**A.** 0.3

**Q.** Which z-score does the source give for `O=C(C1CCCN(Cc2cccs2)C1)N1CCCCCC1` (stereo not given) here?
**A.** 3.36 (active)

**Q.** Which z-score does the source give for `N#CC1(C#N)C2=C(CCCC2)NC(c2ccccc2)C1(C#N)C#N` (stereo not given) here?
**A.** -0.0942

**Q.** With `O=C(NCc1ccc(Cl)cc1)C(=O)NCC1OCCN1C(=O)c1cccs1` (stereo not given) as the compound, how does the z-score read?
**A.** -0.152

**Q.** With `CCCn1c(=N)n(CC(O)c2ccco2)c2ccccc21` (stereo not given) as the compound, how does the z-score read?
**A.** 0.907

**Q.** `Nc1nc(SCC(=O)N2CCc3ccccc32)[nH]c(=O)c1-c1ccccc1` was tested. Which z-score did it give?
**A.** 0.47

**Q.** For `CCOC(=O)N1CCN(C(=O)NC23CC4CC(CC(C4)C2)C3)CC1`, which z-score is on record?
**A.** -0.174

**Q.** How did the z-score turn out when `COc1ccc(Cn2c(-c3ccco3)nc3oc4cc(OC)ccc4c(=O)c3c2=O)cc1` was run?
**A.** 2.22

**Q.** `Cc1cc(NC(=O)CSc2nnc(-c3cccnc3)n2N)no1` was tested. Which z-score did it give?
**A.** -0.404

**Q.** `CCc1c(C)n([O-])c2c([n+]1=O)CCC2` was tested. Which z-score did it give?
**A.** 0.305

**Q.** How did the z-score turn out when `COC(=O)c1ccccc1NC(=S)NC(=O)c1ccccc1` was run?
**A.** 13.1 (active)

**Q.** With `CC1CCN(S(=O)(=O)c2ccc(NC(=O)CN3CCN(C)CC3)cc2)CC1` as the compound, how does the z-score read?
**A.** 0.193

**Q.** With `CCCCC(=O)Nc1ccc(C(=O)Nc2cccnc2)cc1` as the compound, how does the z-score read?
**A.** 0.0123

**Q.** How did the z-score turn out when `CC(C)Oc1ccc(C2CC(=O)N(c3ccc(N(C)C)cc3)C2=O)cc1` (stereo not given) was run?
**A.** -0.0638

**Q.** Which z-score does the source give for `Cc1cc(C)nc(SCC(=O)NCc2ccco2)n1` here?
**A.** 0.232

**Q.** How did the z-score turn out when `Cc1nn(-c2ccccc2)c2[nH]c(=O)c(CNCc3ccc4c(c3)OCO4)cc12` was run?
**A.** -0.638

**Q.** With `CC(C)(C)C(=O)Nc1cccc(C(=O)c2cccc(NC(=O)C(C)(C)C)c2)c1` as the compound, how does the z-score read?
**A.** -0.249

**Q.** With `CNc1nc(OCC(F)(F)F)nc(N2CCOCC2)n1` as the compound, how does the z-score read?
**A.** -0.112

**Q.** `CCOC(=O)C1CCCN(C(=O)c2cc(=O)c3ccccc3o2)C1` (stereo not given) was tested. Which z-score did it give?
**A.** 2.91

— PubChem BioAssay AID488969 (Vanderbilt High Throughput Screening Facility, 2010)
